Measured values from ChEMBL document CHEMBL1961873, “Compounds: GSK PKIS; Assays: Nanosyn kinase panel” (2012).
“And” between values parts separate entries of the source, which are not always exact repeats. Identical values can stand only once.

Key:
[1] = target: T1, Serine/threonine-protein kinase D2 (Homo sapiens) (UniProt Q9BZL6); details: at 1 µM;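 note: mean value of PRKD2 inhibition, from the GSK PKIS screening panel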
T1 sequence (whole entry): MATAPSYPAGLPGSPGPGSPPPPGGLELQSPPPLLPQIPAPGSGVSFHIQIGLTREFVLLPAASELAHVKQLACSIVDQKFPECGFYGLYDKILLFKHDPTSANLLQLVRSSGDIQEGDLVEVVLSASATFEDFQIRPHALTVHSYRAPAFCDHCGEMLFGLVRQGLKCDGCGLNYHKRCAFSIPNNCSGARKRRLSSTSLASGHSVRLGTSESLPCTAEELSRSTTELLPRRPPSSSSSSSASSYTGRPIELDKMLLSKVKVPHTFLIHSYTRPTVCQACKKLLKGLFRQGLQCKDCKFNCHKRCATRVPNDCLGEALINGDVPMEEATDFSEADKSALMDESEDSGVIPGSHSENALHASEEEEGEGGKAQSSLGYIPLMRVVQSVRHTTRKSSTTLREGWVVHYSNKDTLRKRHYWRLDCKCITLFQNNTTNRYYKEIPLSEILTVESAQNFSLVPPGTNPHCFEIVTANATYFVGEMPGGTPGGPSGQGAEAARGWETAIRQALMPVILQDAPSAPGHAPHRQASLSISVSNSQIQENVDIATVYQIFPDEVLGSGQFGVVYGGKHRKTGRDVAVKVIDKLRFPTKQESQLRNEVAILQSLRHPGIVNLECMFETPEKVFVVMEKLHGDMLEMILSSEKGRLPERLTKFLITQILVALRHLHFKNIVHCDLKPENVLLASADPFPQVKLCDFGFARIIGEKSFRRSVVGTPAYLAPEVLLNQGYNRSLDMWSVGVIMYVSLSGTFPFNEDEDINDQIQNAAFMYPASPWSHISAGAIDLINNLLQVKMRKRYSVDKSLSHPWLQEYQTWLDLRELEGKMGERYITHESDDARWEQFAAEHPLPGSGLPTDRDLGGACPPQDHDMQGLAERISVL

[2] = target: T2, Serine/threonine-protein kinase D3 (Homo sapiens) (UniProt O94806); details: at 0.1 µM
T2 sequence (whole entry): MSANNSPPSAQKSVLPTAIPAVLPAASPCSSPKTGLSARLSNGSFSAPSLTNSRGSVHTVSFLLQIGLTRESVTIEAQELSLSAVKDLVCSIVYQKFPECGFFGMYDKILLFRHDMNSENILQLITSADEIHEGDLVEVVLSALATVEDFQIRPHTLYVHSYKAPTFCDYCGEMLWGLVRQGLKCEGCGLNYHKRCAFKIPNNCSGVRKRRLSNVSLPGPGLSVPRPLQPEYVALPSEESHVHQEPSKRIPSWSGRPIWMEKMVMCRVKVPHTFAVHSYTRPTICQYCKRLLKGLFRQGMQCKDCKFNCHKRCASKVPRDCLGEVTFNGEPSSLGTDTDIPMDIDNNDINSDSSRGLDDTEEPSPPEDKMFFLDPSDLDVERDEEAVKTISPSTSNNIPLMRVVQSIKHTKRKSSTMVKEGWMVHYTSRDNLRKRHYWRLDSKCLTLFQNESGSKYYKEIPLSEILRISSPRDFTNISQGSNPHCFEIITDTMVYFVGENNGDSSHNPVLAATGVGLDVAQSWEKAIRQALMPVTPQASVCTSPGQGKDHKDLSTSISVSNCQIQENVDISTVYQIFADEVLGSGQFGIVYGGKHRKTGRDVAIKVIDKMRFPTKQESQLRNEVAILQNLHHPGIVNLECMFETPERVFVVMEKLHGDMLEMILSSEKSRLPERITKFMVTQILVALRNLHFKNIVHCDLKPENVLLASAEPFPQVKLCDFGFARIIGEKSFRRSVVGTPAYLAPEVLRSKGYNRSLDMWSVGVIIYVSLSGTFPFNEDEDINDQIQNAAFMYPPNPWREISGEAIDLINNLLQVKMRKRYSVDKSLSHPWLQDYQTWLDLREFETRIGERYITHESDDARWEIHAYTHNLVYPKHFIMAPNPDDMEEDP

[3] = target: T2, Serine/threonine-protein kinase D3 (Homo sapiens); details: at 1 µM
[4] = target: T3, cGMP-dependent protein kinase 1 (Homo sapiens) (UniProt Q13976); details: at 0.1 µM
T3 sequence (whole entry): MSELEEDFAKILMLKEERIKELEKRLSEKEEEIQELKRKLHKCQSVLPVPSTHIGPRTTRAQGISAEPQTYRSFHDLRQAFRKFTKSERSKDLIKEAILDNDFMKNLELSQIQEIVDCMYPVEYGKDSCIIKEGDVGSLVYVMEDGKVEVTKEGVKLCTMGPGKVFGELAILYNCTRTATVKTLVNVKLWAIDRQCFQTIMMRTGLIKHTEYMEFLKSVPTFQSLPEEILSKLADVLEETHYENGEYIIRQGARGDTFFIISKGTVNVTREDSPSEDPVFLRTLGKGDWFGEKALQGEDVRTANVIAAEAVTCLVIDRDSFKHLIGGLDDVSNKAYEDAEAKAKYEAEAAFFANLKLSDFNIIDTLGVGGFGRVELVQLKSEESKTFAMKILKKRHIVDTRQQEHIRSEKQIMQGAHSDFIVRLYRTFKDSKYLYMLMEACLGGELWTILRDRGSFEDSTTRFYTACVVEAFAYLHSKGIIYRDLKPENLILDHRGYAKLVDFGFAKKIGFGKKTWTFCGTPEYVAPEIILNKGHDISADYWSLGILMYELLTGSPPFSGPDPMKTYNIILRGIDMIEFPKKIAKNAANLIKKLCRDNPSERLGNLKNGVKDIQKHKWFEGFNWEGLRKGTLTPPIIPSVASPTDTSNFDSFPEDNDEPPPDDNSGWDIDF

[5] = target: T3, cGMP-dependent protein kinase 1 (Homo sapiens); details: at 1 µM
[6] = target: T4, cGMP-dependent protein kinase 2 (Homo sapiens) (UniProt Q13237); details: at 0.1 µM
T4 sequence (whole entry): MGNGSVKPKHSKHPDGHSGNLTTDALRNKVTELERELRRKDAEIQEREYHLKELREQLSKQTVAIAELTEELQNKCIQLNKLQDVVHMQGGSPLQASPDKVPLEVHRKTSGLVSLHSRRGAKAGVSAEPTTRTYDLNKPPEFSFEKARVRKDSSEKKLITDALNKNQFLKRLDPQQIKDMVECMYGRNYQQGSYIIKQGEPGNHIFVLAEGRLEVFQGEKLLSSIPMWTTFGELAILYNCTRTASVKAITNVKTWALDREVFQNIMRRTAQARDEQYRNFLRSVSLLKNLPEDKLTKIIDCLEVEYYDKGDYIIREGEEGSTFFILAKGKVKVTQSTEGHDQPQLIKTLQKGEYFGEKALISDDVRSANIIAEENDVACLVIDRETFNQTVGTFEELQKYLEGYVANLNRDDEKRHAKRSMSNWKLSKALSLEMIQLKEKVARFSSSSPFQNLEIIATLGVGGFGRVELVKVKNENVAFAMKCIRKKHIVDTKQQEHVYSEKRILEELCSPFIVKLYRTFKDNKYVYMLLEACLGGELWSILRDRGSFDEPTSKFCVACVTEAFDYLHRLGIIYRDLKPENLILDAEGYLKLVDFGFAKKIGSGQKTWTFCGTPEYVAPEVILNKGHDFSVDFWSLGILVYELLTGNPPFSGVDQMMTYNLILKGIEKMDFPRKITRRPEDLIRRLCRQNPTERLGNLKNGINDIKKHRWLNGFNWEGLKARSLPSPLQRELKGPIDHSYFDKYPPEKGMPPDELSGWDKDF

[7] = target: T4, cGMP-dependent protein kinase 2 (Homo sapiens); details: at 1 µM
[8] = target: T5, cAMP-dependent protein kinase catalytic subunit PRKX (Homo sapiens) (UniProt P51817); details: at 0.1 µM
T5 sequence (whole entry): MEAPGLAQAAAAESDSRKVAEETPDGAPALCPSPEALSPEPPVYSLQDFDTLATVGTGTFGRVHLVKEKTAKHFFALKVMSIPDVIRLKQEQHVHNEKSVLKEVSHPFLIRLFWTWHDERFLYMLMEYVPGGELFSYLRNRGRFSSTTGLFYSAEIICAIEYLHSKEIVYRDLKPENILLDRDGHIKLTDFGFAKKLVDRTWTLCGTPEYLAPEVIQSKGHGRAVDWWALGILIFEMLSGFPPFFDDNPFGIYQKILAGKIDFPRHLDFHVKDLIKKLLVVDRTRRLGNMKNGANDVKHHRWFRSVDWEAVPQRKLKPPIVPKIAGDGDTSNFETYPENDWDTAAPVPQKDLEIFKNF

[9] = target: T5, cAMP-dependent protein kinase catalytic subunit PRKX (Homo sapiens); details: at 1 µM
[10] = target: Rho-associated protein kinase 1 (Homo sapiens) (UniProt Q13464); details: at 0.1 µM;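 note: values are mean percent inhibition of ROCK1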
Sequence of Rho-associated protein kinase 1 (Homo sapiens) (Q13464 2-1354 limits assumed): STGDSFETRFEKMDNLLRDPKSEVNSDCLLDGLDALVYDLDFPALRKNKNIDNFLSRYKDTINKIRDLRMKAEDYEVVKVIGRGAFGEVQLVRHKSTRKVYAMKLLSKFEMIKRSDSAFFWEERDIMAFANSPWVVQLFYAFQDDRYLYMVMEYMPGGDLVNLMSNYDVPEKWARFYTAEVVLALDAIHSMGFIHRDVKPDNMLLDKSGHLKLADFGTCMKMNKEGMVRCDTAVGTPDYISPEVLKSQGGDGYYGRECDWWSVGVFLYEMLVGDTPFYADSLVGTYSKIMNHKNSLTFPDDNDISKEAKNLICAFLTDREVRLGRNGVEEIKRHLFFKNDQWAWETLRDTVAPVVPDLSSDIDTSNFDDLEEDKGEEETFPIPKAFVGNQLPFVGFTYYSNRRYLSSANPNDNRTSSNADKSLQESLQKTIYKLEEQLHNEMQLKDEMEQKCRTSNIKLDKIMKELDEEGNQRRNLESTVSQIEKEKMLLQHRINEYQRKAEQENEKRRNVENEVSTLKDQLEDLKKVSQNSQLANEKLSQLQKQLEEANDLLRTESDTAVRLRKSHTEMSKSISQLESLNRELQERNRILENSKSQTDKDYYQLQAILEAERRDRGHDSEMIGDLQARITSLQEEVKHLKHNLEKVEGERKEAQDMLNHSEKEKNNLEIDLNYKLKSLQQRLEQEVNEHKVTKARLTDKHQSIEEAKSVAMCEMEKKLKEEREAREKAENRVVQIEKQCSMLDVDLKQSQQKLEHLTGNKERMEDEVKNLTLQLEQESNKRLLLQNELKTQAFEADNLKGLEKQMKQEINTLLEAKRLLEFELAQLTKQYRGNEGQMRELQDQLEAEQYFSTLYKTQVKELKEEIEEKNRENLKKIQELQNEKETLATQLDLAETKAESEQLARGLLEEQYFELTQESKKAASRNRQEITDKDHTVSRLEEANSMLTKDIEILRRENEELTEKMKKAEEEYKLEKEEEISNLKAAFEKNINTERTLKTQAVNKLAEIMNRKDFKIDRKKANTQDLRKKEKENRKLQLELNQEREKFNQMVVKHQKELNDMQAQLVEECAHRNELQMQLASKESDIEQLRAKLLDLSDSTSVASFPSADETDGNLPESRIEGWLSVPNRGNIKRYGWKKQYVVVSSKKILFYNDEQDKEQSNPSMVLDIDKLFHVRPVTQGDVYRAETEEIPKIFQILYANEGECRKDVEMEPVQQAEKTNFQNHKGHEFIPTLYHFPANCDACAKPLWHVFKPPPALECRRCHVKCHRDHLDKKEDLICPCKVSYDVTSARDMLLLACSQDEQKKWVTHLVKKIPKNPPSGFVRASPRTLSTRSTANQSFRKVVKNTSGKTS

| Structure (SMILES) | inhibition [1] | inhibition [2] | inhibition [3] | inhibition [4] | inhibition [5] | inhibition [6] | inhibition [7] | inhibition [8] | inhibition [9] | inhibition [10] |
| --- | --- | --- | --- | --- | --- | --- | --- | --- | --- | --- |
| Nc1ncnc2occ(-c3ccc(NC(=O)Nc4cc(C(F)(F)F)ccc4F)cc3)c12 | 1.3% and 0.14% | 2.15% and -1.96% | 1.95% and -2.28% | 2.47% and 0.31% | 1.42% and 0.75% | 1.4% and 0.27% | 2.16% and 1.02% | 0.81% and 0.1% | -1.13% and -0.05% | 1.07% and 0.31% |
| Nc1nccc(-c2c(-c3ccc(F)cc3)ncn2C2CCNCC2)n1 | 29.1% and 38.3% | -2.12% and 2.32% | 17.6% and 25.6% | -1.2% and -1.11% | -1.21% and 1.73% | -2.2% and 1.13% | 3.3% and 1.57% | -1.45% and 1.45% | -1.91% and 2.45% | -0.99% and 1.19% |
| Fc1cccc(COc2ccc(Nc3ncncc3C#Cc3ccccc3)cc2Cl)c1 | 6.54% | 6.12% | 5.73% | 3.8% | 4.39% | 3.39% | 3.87% | 2.56% | 5.39% | 1.15% |
| CCOc1ccc2c(-c3ccnc(Nc4cc(OC)cc(C(F)(F)F)c4)n3)cnn2n1 | 0.81% | -0.03% | 1.2% | 0.85% | 7.21% | 0.36% | 2.15% | 0.62% | 0.2% | -0.28% |
| N#Cc1cccc(Nc2ncc(-c3ccccc3)o2)c1 | 2.25% | 1.91% | 1.02% | -0.54% | 3.32% | 0.03% | 1.45% | 1.09% | 2.62% | 0.04% |
| OCCCNc1nccc(-c2c(-c3ccc(F)cc3)nn3cc(C(F)(F)F)ccc23)n1 | 16.9% | 4.73% | 33.9% | 1.52% | 4.78% | 2.03% | 3.96% | 0.4% | -0.76% | 0.15% |
| CC1=C(C(=O)Nc2ccc3[nH]nc(C)c3c2)C(c2ccc(C(F)(F)F)cc2)CC(=O)N1 (stereo not given) | 4.33% | 3.46% | 9.27% | 3.93% | 18.2% | 5.55% | 40.2% | 7.3% | 47% | 67.8% |
| CS(=O)(=O)CCNCc1ccc(-c2ccc3ncnc(Nc4ccc(OCc5ccccc5)cc4)c3c2)o1 | 2.54% | 3.53% | 3.51% | 2.37% | 1.88% | 2.69% | 2.6% | 1.54% | 1.49% | 1.22% |
| CNC(=O)c1ncccc1Nc1nc(Nc2cc3c(cc2OC)CCCN3C(=O)CN(C)C)nc2[nH]ccc12 | 41.6% | 9.65% | 55.3% | 1.9% | 7.42% | 3.34% | 5.86% | 1.64% | 1.14% | 1.58% |
| N#Cc1ccc2c(-c3ccnc(NC4CC4)n3)c(-c3ccc(F)cc3)nn2c1 | 44.2% | 6.5% | 41.7% | 1.2% | -0.35% | 0.69% | -1.36% | 1.65% | 0.23% | 0.62% |
| O=C(O[C@H]1CN[C@H](C#Cc2cc3ncnc(Nc4ccc5c(ccn5Cc5cc(F)ccc5F)c4)c3s2)C1)N1CCOCC1 | 5.35% | 5.21% | 6.35% | 2.6% | 3.55% | 2.56% | 3.72% | 2.19% | 2.67% | 0.77% |
| COc1cc(Nc2ncc(-c3ccccc3)o2)cc(OC)c1 | 1.86% | 5.05% | 4.51% | 1.76% | 1.96% | 1.74% | 2.19% | 0.91% | 4.53% | 2.5% |
| NS(=O)(=O)c1ccc(N/N=C2\C(=O)Nc3ccc(C(=O)NCc4ccncc4)cc32)cc1 | 18.5% | 4.33% | 16.4% | 5% | 19.3% | 5.42% | 18.4% | 6.16% | 15.5% | 0.63% |
| O=C(O[C@H]1CN[C@H](C#Cc2cc3ncnc(Nc4ccc5c(cnn5Cc5ccccc5)c4)c3s2)C1)N1CCOCC1 | 1.12% | 0.01% | 1.45% | -0.48% | -0.54% | -0.72% | 0.09% | -0.58% | -0.71% | -2.14% |
| CCn1c(-c2nonc2N)nc2cncc(C(=O)NCCNC)c21 | 5.38% | 5.66% | 6.85% | 36.2% | 70% | 61.7% | 73.8% | 18.4% | 63.9% | 71.8% |
